Test results from PubChem BioAssay AID1851 (National Center for Advancing Translational Sciences (NCATS), 2009).
In all, about 16,000 compounds went through this assay and about 5,800 (36%) were called active. About 23% were inconclusive and are not listed. The list shows a part of the results. Unmarked numbers belong to inactive results. Calls come from the whole dose curve; as a rule, active = well fitted curve in the direction sought with a large enough effect; inconclusive = small, poorly fitted or top-dose-only effect, or effect the other way; inactive = no such curve, though single readings can be large or run the other way.

molecular target: Cytochrome P450 2C19 (Homo sapiens) (UniProt P33261); assay: Cytochrome panel assay with activity outcomes; settings: recombinant CYP, pro-luciferin dealkylation, luminescence, p450-cyp2c19; series mostly up to 57.1 µM; activity, negative = inhibition: at the top concentration
% is set by controls: 0 for no effect and ±100 for the full control effect.

Cytochrome P450 2C19 (Homo sapiens), sequence (P33261 whole entry, looked up): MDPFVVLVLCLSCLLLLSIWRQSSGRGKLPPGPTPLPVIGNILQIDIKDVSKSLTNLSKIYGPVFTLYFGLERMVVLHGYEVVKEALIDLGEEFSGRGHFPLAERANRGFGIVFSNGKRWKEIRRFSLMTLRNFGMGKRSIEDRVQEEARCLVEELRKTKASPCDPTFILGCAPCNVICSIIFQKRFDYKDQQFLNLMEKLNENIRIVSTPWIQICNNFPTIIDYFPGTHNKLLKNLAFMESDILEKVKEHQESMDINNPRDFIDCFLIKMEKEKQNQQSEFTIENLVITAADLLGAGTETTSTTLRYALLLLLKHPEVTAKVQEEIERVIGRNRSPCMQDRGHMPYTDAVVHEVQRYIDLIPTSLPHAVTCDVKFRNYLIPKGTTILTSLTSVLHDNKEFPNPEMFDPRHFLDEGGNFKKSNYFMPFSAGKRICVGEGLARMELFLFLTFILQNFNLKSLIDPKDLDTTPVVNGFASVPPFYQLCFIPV

SMILES	activity, negative = inhibition	AC50
COc1ccccc1NC(=S)NCCc1ccccc1	–	3.16 µM (active)
Cc1nc(NS(=O)(=O)c2ccccc2C)c2c3c(sc2n1)CCC3	–	8.91 µM (active)
CC(C)=CCC/C(C)=C/CO/N=C1/C[C@@H](O)[C@@H](O)[C@@H]2[C@H]3C(=O)N(c4ccc(F)cc4F)C(=O)[C@@H]3CC[C@@H]12	-9.14% [at 11.4 µM]	–
CO[C@H]1COC(=O)CCC[C@H](C)[C@H](OC)COC(=O)C/C=C\[C@@H]1C	-23% [at 11.4 µM]	–
O=C(NCCNS(=O)(=O)c1ccc(Cl)cc1)c1cc(OCC(F)(F)F)ccc1OCC(F)(F)F	–	2.51 µM (active)
COc1ccc(-n2ccnc2SCC(=O)Nc2ccc(OC)cc2OC)cc1	–	1.41 µM (active)
Cc1ccc(NC(=O)/C(=C/c2cccc([N+](=O)[O-])c2)NC(=O)C2CCCCC2)c(C)c1	-19.8%	–
Cc1cc(C(=O)Nc2ccc(N3CCOCC3)cc2)c2ccccc2n1	-16.6%	–
CC1CCCC(C)N1C(=O)c1cc(-c2ccc(Cl)c(Cl)c2)on1 (stereo not drawn)	–	11.2 µM (active)
C[C@H]1C[C@H]2[C@H]3CCC4=CC(=O)C=C[C@@]4(C)[C@]3(F)[C@H](O)C[C@]2(C)[C@@]1(O)C(=O)COP(=O)(O)O	18.4% [at 11.4 µM]	–
Cc1nc2c(ccc3nc(NC(=O)c4ccc5c(c4)OCCO5)sc32)s1	–	2.51 µM (active)
COc1cccc(Cn2c(=O)c(CCc3ccccc3)nc3cnc(N4CCNCC4)nc32)c1	–	25.1 µM (active)
CCN1CCc2c(sc(NC(=S)NC(=O)c3ccccc3)c2C#N)C1	-59.3%	–
CC(=O)OC[C@@H]1O[C@H](C/C=N\OC[C@@H](C)[C@H](OCc2ccccc2)C(C)C)C=C[C@@H]1OC(C)=O	-16.1% [at 11.4 µM]	–
O=C1c2ccccc2S(=O)(=O)N1CCCCN1CCN(c2ncccn2)CC1	–	0.631 µM (active)
CN(C)S(=O)(=O)c1ccc(Nc2ccc(O)c3c2C(=O)c2c([N+](=O)[O-])ccc(O)c2C3=O)cc1	-34.2% [at 11.4 µM]	–
CCCCCCCCCCCCCCCC(=O)C(F)(F)F	19.4%	–
Cn1c(=O)c2[nH]c(CCC(=O)O)nc2n(C)c1=O	12% [at 11.4 µM]	–
COC(=O)c1ccc(C2C(Oc3ccccc3)C(=O)N2CCc2ccc(OC)c(OC)c2)cc1 (stereo not drawn)	–	1.58 µM (active)
CCOC(=O)C1=C(c2ccccc2)OC(N)=C(C#N)C1c1ccc(Cl)s1 (stereo not drawn)	–	0.398 µM (active)
COCCCNC(=O)/C=C/c1ccc(Cl)cc1	-22.8%	–
O=C(CCCN1CCC(O)(c2cccc(C(F)(F)F)c2)CC1)c1ccc(F)cc1	–	inactive
